Data published in PubChem BioAssay AID602292 (National Center for Advancing Translational Sciences (NCATS), 2012).
About 380 (29%) of roughly 1,300 compounds were called active. Inconclusive results (about 37%) are left out. The list shows a part of the results. Unmarked numbers belong to inactive results. The call rests on the fitted dose curve; in most records, active means well fitted inhibition curve with a large enough effect; inconclusive means small, poorly fitted or top-dose-only effect; inactive means flat fitted curve, though single readings scatter.

biological target: Thyrotropin receptor (Homo sapiens) (UniProt P16473); test: qHTS for antagonists of the Thyroid Stimulation Hormone Receptor: Hit Validation in Primary Screen; conditions: TSHR-expressing cells, cAMP antagonist mode; series mostly up to 58 µM; activity change, negative = inhibition: at the top concentration; further: nearly all actives have a fitted effect of over 80% in size;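 on activity change, negative = inhibition: cells stimulated with TSH at EC80 of 4 nM during compound exposure; cAMP by competitive HTRF where cellular cAMP lowers the 665 nm FRET signal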
Sequence (P16473 whole entry, looked up): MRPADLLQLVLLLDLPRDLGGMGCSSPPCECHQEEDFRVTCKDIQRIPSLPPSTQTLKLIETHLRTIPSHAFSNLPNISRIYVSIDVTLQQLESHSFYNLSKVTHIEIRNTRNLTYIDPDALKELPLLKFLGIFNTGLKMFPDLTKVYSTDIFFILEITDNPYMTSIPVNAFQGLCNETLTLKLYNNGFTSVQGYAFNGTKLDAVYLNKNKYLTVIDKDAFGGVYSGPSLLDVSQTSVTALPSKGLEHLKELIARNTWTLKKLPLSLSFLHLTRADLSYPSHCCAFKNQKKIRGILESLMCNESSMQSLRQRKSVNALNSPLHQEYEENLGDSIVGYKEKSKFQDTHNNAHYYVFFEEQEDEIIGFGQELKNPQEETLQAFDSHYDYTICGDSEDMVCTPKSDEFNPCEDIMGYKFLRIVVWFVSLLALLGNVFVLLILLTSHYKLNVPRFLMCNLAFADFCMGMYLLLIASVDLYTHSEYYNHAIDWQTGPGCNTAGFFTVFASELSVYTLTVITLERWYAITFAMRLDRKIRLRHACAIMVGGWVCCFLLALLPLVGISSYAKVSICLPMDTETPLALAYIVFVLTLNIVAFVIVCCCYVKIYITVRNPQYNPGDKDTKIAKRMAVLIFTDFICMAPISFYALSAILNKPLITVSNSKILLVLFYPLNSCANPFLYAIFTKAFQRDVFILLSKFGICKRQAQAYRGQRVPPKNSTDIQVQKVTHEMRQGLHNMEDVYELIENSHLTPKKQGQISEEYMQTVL
Source text: The thyroid-stimulating hormone receptor (TSHR) is a member of the 7 trans-membrane-spanning receptor (7TMR) family of cell surface receptors. TSHR-mediated hyperthyroidism is important in thyroid pathology. The development of small molecule antagonists of TSHR may lead to therapeutic approaches for TSHR-mediated hyperthyroidism caused by constitutively activating mutations or stimulating auto-antibodies associated with Graves' disease. Graves' disease is the leading cause of hyperthyroidism and is caused by autoantibodies that stimulate TSHR (TsAbs) causing thyroid growth and unregulated overproduction of thyroid hormones and existing treatments have liabilities (agranulocytosis). In addition, TSHRs are known to be expressed in multiple extrathyroidal tissues including bone, brain, kidney, testis, fat and cells of the immune system but the role of the TSHR in these tissues is not clear. Therefore, TSHR antagonists/inverse agonists could be used as probes of extrathyroidal TSHR function. Finally, TSHR inverse agonists, which are a subclass of antagonists that inhibit agonist-independent (or basal or constitutive) TSHR signaling, could be used to inhibit TSH-independent signaling in patients with recurrent or metastatic thyroid cancer who are receiving thyroid hormone to suppress TSH.
In collaboration between scientist from the NCGC and the NIDDK, a miniaturized HTRF high-throughput screen was developed. It's a cell based assay, where an anti cAMP antibody contains a fluorescent cryptate tag (excitation 337 nm; emission 620 nm) and the acceptor is cAMP-d2 (excitation 620 nm; emission 665 nm). When antibody and cAMP-d2 interact and are excited by a 337 nm light, a FRET occurs resulting in emission at 665 nm. The assay is competition between cAMP-d2 and cAMP (from the cell lysate). The homogeneous protocol allows for one step dispense after stimulation that is automation friendly. This is a hit validation assay using the primary screen format.
NIH Chemical Genomics Center [NCGC]
NIH Molecular Libraries Probe Centers Network [MLPCN]
Assay Provider: Marvin Gershengorn, NIDDK
1. 3ul of 200 TSHR freshly harvested cells/well are dispensed into a 1536 TC-treated white solid bottom plate.
2. Through pintool addition, 23nl of compounds and control in 100% DMSO are added to the plate.
3. Then 1ul of EC80 TSH (4nM final) is added to the plate.
4. Assay is incubated at 37 deg C for 2 hours.
5. 2ul of cAMP antibody diluted 1:20 in lysis buffer is added.
6. Immediately following, 2ul of d2 diluted 1:20 in HBSS is added seperately.
7. The assay is incubated for 30 minutes at ambient room temperature.
8. The result is obtained by using a ViewLux read-out with HTRF settings.
On the % scale 0 is the no-effect control and ±100 the full control effect; potency means the concentration at half of the fitted maximal effect.

Structure (SMILES)	Potency	activity change, negative = inhibition
COCCNc1oc(Cc2cccc3ccccc23)nc1C#N	–	-5.82%
O=C1/C(=C\c2cc([N+](=O)[O-])ccc2O)SC(=S)N1Cc1ccc(Cl)cc1	2.69 µM (active)	–
CCOc1ccc2nc(NC(=O)c3ccc(OCC4CCCO4)cc3)sc2c1 (stereo unspecified)	30.1 µM (active)	–
O=C(N/N=C/c1cccc(Oc2ccc([N+](=O)[O-])cc2[N+](=O)[O-])c1)c1cncc(Br)c1	30.1 µM (active)	–
CC(C)Cc1nc2oc3c(Cl)ncnc3c2c2c1CCC2	23.9 µM (active)	–
CCN(CC)c1ccc(NC2=C(Cl)C(=O)c3ccccc3C2=O)cc1	23.9 µM (active)	–
CSc1ccccc1OCc1cc(C(=O)NC2CCc3ccccc32)no1 (stereo unspecified)	–	-4.75%
CCn1c(=S)sc2c(=O)n(CC(=O)Nc3ccccc3OC)c(C)nc21	–	-9.71%
COCCNc1cnn(-c2ccccc2)c(=O)c1Cl	–	-16.4%
CC(C)Cc1ccc(C(C)C(=O)Nc2nccs2)cc1 (stereo unspecified)	–	-12.1%
Cn1c2c(c(=O)n(C)c1=O)C(C(F)(F)F)(C(F)(F)F)N=C(c1ccc(Cl)cc1)N2	19 µM (active)	–
COc1ccc(-c2cc(C3CCN(c4cc(Cl)nc(N)n4)CC3)[nH]n2)cc1	37.9 µM (active)	–
CS(=O)(=O)Cc1ccc(C(=O)Nc2cccc(-c3nc4ccccc4[nH]3)c2)cc1	–	-7.95%
Nc1nc2nc(-c3ccccc3)cc(C(F)(F)F)c2s1	–	-6.22%
Fc1ccc2[nH]c3c(N4CCN(c5ccccc5)CC4)ncnc3c2c1	30.1 µM (active)	–
O=C1NC(=S)SC1=C1CCCCCC1	30.1 µM (active)	–
COc1ccc(N2CCN(C(=O)[C@H](C)NC(=O)c3ccccc3Cl)CC2)cc1	–	-4.81%
CCOc1cc(N2CCOCC2)c(OCC)cc1NC(=O)c1cccc(S(=O)(=O)N2CCOCC2)c1	9.53 µM (active)	–
CC1CCN(CCCNC(=O)CN2C(=O)CSc3ccc(S(=O)(=O)N4CCOCC4)cc32)CC1	–	0.173%
CCCn1nnc(NC(=O)C(C)Oc2ccc(Cl)cc2Cl)n1 (stereo unspecified)	–	1.58%
O=C(O)c1nn(CC(=O)N2CCN(c3ncc(C(F)(F)F)cc3Cl)CC2)c(=O)c2ccccc12	21.3 µM (active)	–
Cc1cccc(C)c1OCCCn1ccnc1	–	-4.81%
CC(=O)Nc1ccc(-c2csc(NC(=O)Nc3ccccc3)n2)cc1	37.9 µM (active)	–
O=C(Nc1ccc(N2CCN(C(=O)c3ccccc3)CC2)cc1)c1cc2ccccc2o1	23.9 µM (active)	–

Structure (SMILES)	Potency	activity change, negative = inhibition
N#C/C(=N/Nc1ccc(OC(F)(F)F)cc1)C(N)=S	6.01 µM (active)	–
C(=N\N1CCN(Cc2cccc3ccccc23)CC1)/c1cccnc1	–	-9.51%
Cc1ccc(S(=O)(=O)N(Cc2ccccc2)c2ccccc2C(=O)N2CCCCC2)cc1	–	-7.23%
O=C1NC(=O)/C(=C/c2ccccc2Oc2ccc(Cl)cc2)S1	–	-8.27%
O=C(c1cccc(Cl)c1)N1CCN(Cc2ccc3c(c2)OCO3)CC1	–	-6.83%
COC(=O)c1ccc(C2C(Oc3ccccc3C)C(=O)N2CCc2ccc(OC)c(OC)c2)cc1 (stereo unspecified)	–	-6.94%
COC(=O)c1sc(-c2ccc(C(C)(C)C)cc2)cc1NC(=O)/C=C/C(=O)O	26.9 µM (active)	–
CCC(=O)NC1=C(Cl)C(=O)C(NC(=O)CC)=C(Cl)C1=O	30.1 µM (active)	–
COc1ccc(CCNC(=O)c2ccc(-c3ccc([N+](=O)[O-])cc3Cl)o2)cc1OC	23.9 µM (active)	–
CC(=O)c1ccc(NC(=O)C(C)N(C)CC(=O)Nc2ccc(N3CCOCC3)cc2)cc1 (stereo unspecified)	–	-4.26%
CCOC(=O)c1c(NC(=O)/C=C/C(=O)O)sc(C)c1-c1ccc(Cl)cc1	21.3 µM (active)	–
CC1(C)CC(O)CC(C)(C)N1CC(O)COCc1ccccc1 (stereo unspecified)	–	-8.04%
O=c1cc(C(F)(F)F)[nH]c2c(C(F)(F)F)cccc12	2.39 µM (active)	–
CCOC(=O)c1cccc(OCC(O)CNCCOc2ccccc2F)c1 (stereo unspecified)	–	-1.9%
CC(C)S(=O)(=O)C1=NSC2=NC(=O)/C(=C\c3ccc(-c4ccccc4)o3)C(=N)N21	3.79 µM (active)	–
COc1ccc(CN(C)C(=O)COC(=O)c2ccc(-c3ccccc3)cc2)c(OC)c1OC	23.9 µM (active)	–
C1=C(CCNc2ncnc3c2[nH]c2ccccc23)CCCC1	23.9 µM (active)	–
O=C(O)c1cccc(NC2=C(Cl)C(=O)c3ccccc3C2=O)c1	23.9 µM (active)	–
CCCC(=O)OCCNc1cc(Sc2nc3ccccc3[nH]2)c2nonc2c1[N+](=O)[O-]	23.9 µM (active)	–
Cc1ccc(OCc2cc(C(=O)NCC3COCCO3)no2)cc1C (stereo unspecified)	–	-1.01%
CCOc1ccc(C2NC(=O)c3ccccc3O2)cc1OC (stereo unspecified)	–	-2.79%
CCOc1ccc(-n2c(SCC(=O)NC(C)CC)nc3n[nH]c(C)c3c2=N)cc1 (stereo unspecified)	–	-17.2%
COc1cccc(OC)c1C(=O)Nc1ccc2c(c1)N(S(=O)(=O)c1cccs1)CCC2	–	-6.48%
CCOP(=O)(Cc1ccc(C(C)(C)CC(C)=O)o1)OCC	–	2.1%

Structure (SMILES)	Potency	activity change, negative = inhibition
CCOc1cc(NC(=O)C2CC2)c(OCC)cc1NC(=O)c1cccc(F)c1	–	-9.28%
COc1ccc2[nH]c3c(NCCC4=CCCCC4)ncnc3c2c1	4.78 µM (active)	–
O=C(CSc1ccccn1)Nc1cccc2ccccc12	–	-7.49%
COc1ccc(-n2nc(C(=O)NCC(=O)NCCCN3CCN(C)CC3)c3ccccc3c2=O)cc1	–	-2.19%
COC(=O)Cc1c(C)[nH]n(-c2cc(Cl)cc(Cl)c2)c1=O	–	-7.75%
CCNC(=O)c1ccccc1NC(=O)C1CC(=O)N(C(C)C)C1 (stereo unspecified)	–	-3.43%
Cc1cccc2c1-c1sc(C(=O)NCCCN3CCCC(C)C3)cc1CO2 (stereo unspecified)	–	-9.68%
CC1Cc2ccccc2N1C(=O)COC(=O)/C=C/c1cccc(F)c1 (stereo unspecified)	30.1 µM (active)	–
O=C(COc1ccc(Cl)cc1Cl)Nc1ccc(C(=O)Nc2ccccc2C(=O)O)cc1	23.9 µM (active)	–
O=C1NC(=S)S/C1=C\c1ccc(SCc2ccccc2)o1	6.01 µM (active)	–
COc1ccc(/C=C2\CC/C(=C\c3ccc(OC)c(OC)c3)C2=O)cc1OC	19 µM (active)	–
CC1=CCC2C(=O)N(c3ccc(C(=O)Nc4ccccc4Cl)cc3)C(=O)C2C1 (stereo unspecified)	–	-3.11%
CCc1ccc(-c2nnn(CCC(=O)OC)n2)cc1	–	-0.749%
CCOc1ccc(CCNC(=O)c2ccc3c(=O)[nH]c4c(C(=O)NC(C)C)sc(=S)n4c3c2)cc1	6.01 µM (active)	–
O=C(CSc1n[nH]c(=O)n1C1CC1)c1ccc2c(c1)OCCO2	–	-2.97%
COc1cc(/C=C/C(=O)c2ccc(NS(=O)(=O)c3ccc(C)cc3)cc2)ccc1OC(F)F	–	-7.78%
O=C1C(SCCO)=C(SCCO)C(=O)c2ccccc21	3.38 µM (active)	–
CC(C)N(Cc1ccccc1)C(=O)COC(=O)c1cnc(Cl)c(Cl)c1	23.9 µM (active)	–
O=C1C=C(c2ccc(Cl)c(C(F)(F)F)c2)C[C@@H](c2ccc(Cl)cc2)C1	–	-9.56%
Cn1c(=O)c([N+](=O)[O-])c(Cl)c2ccccc21	30.1 µM (active)	–
O=C(NNC(=O)c1n[nH]c(=O)c2ccccc12)c1ccc(Br)cc1	–	-7.52%
O=C(c1ccc2c(c1)OCO2)N1CCN(S(=O)(=O)c2ccc(Cl)cc2)CC1	–	-1.21%
C=CCOc1c(Cl)cc(CNc2ccc(N(C)C)cc2)cc1OC	–	-6.8%
O=[N+]([O-])c1cc(Br)c(O)c(/C=N/Nc2nnnn2-c2cccc3ccccc23)c1	7.57 µM (active)	–

Structure (SMILES)	Potency	activity change, negative = inhibition
COc1ccc(-c2c(C(F)(F)F)[nH]n3c(=O)cc(-c4ccccc4)nc23)cc1	19 µM (active)	–
CC1CCC(C(C)C)C(OC(=O)Cn2c(-c3ccccc3)[n+](C)c3ccccc32)C1 (stereo unspecified)	30.1 µM (active)	–
COc1ccc(CC(=O)Nc2cccc(-c3nnc(-c4cccc(C)c4)o3)c2)cc1OC	4.26 µM (active)	–
COc1ccc(-c2sc3ccc(N4CCOCC4)cc3c2C#CCO)cc1	19 µM (active)	–
Cc1ccc(OC(F)F)c(NC(=O)Nc2cccc(C(F)(F)F)c2)c1	26.9 µM (active)	–
N#Cc1nc(Cc2cccc3ccccc23)oc1NCc1ccc2c(c1)OCO2	–	-8.9%
Cc1ccc(NC(=O)Cn2ncc3c([nH]c4ccccc43)c2=O)cc1Cl	–	-8.04%
COc1ccc2nc(NC(=O)c3ccccc3[N+](=O)[O-])sc2c1	–	-12.5%
Cc1c(Nc2cc(Cl)c3nonc3c2[N+](=O)[O-])c(=O)n(-c2ccccc2)n1C	26.9 µM (active)	–
CC(=O)c1ccc(S(=O)(=O)N2CCN(CCOc3ccc(Br)cc3)CC2)cc1	30.1 µM (active)	–
COc1cccc(/C=N/NC(=O)C(=O)N2CCCC2)c1O	–	-6.14%
CCC1Sc2ccc(S(=O)(=O)CCC(=O)Nc3ccccc3Cl)cc2NC1=O (stereo unspecified)	–	-11.6%
Cc1cc(C)n2nc(SCC(=O)Nc3ccccc3C)nc2n1	–	0.49%
CCOC(=O)c1[nH]c2cc(OC)c(OC)cc2c1NC(=O)c1ccc2c(c1)OCO2	–	-2.79%
Cc1cc(=O)[nH]c(SCC(=O)Nc2ccc(Br)cc2)c1C#N	7.57 µM (active)	–
Cn1c(CNC(=O)C(Cc2ccccc2)NC(=O)c2ccccc2)cc(=O)n(C)c1=O (stereo unspecified)	–	-1.24%
Cc1cc(C)c(C2=NOC3C4CCC(C4)C23)c(C)c1 (stereo unspecified)	–	-7.2%
CS(=O)(=O)N(Cc1ccccc1)c1ccc(C(=O)N2CCN(c3cccc(Cl)c3)CC2)cc1	–	-7.49%
O=C(Nc1ccc2nc3n(c(=O)c2c1)CCCCC3)C(=O)N1CCN(c2ccccc2F)CC1	–	-13.9%
CCn1nc(C)c(CN2CCCC(CNS(=O)(=O)c3ccc(OC)cc3)C2)c1C (stereo unspecified)	–	-7.72%
O=C1c2cccc3c(O)ccc(c23)C(=O)N1c1ccc(Cl)cc1	30.1 µM (active)	–
COc1ccc(-c2csc(NC(=O)c3ccccc3NS(=O)(=O)c3ccc(C)cc3)n2)cc1	3.38 µM (active)	–
CCOC(=O)C1C(c2cc(OC)c(OC)c(OC)c2)NC(=S)NC1(O)C(F)(F)F (stereo unspecified)	–	-3.72%
COc1ccccc1C(=O)Nc1nnc(SCC(=O)NC2CCCC2)s1	–	-5.73%
